From the supplement of paper PMC8975748
Structures can show the parent of a compound that is named as a salt. ± gives the standard deviation of the averaged measurements.

What was measured:
[1] = test system: Saccharomyces cerevisiae BY4741 SeMeCo community; assay: mean cell size (pixel area) (pixels); higher = larger cells; conditions: 10 µM; 24 h; SM minimal medium
How it was run: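 A Saccharomyces cerevisiae BY4741 community carrying four plasmids, each with a fluorescent marker and each complementing one auxotrophy, was exposed for 24 h to drug at a final 10 µM in SM medium in acoustically predosed 384-well plates. The overnight preculture (OD600 = 1.0) was diluted to OD600 = 0.3 before 70 µl was added per well. Cells were then fixed with paraformaldehyde, imaged by automated confocal microscopy and analysed in Harmony to derive mean cell pixel area per well, averaged over 3 replicates. Same SeMeCo high-content imaging drug screen: Selleck FDA-approved drugs at 10 µM, 24 h in SM medium, 384-well plates, 3 replicates.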

[2] = test system: Saccharomyces cerevisiae BY4741 SeMeCo community; assay: z-score of prototroph abundance vs DMSO median; higher = larger share of this subpopulation than in DMSO controls; conditions: 10 µM; 24 h; SM minimal medium; subpopulation (auxotrophy): Prototroph
How it was run: (§1)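 Scoring was based on each subpopulation's abundance, expressed as a z-score against the vehicle-well median. A Saccharomyces cerevisiae BY4741 community with four plasmids, each restoring one auxotrophy and encoding a distinct fluorescent protein, was pre-grown overnight to OD600 1.0, diluted to 0.3, and added at 70 µl to 384-well plates acoustically predosed with library drugs (10 µM final). It then grew 24 h in minimal SM medium before paraformaldehyde fixation and automated confocal microscopy, with single-auxotroph fluorescent strains setting thresholds and autofluorescence correction.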

[3] = test system: Saccharomyces cerevisiae BY4741 SeMeCo community; assay: z-score of subpopulation abundance vs DMSO median, subpopulation auxotrophic for M; higher = larger share of this subpopulation than in DMSO controls; conditions: 10 µM; 24 h; SM minimal medium; subpopulation (auxotrophy): M
How it was run: as §1

[4] = test system: Saccharomyces cerevisiae BY4741 SeMeCo community; assay: z-score of subpopulation abundance vs DMSO median, subpopulation auxotrophic for L; higher = larger share of this subpopulation than in DMSO controls; conditions: 10 µM; 24 h; SM minimal medium; subpopulation (auxotrophy): L
How it was run: as §1

[5] = test system: Saccharomyces cerevisiae BY4741 SeMeCo community; assay: z-score of subpopulation abundance vs DMSO median, subpopulation auxotrophic for U; higher = larger share of this subpopulation than in DMSO controls; conditions: 10 µM; 24 h; SM minimal medium; subpopulation (auxotrophy): U
How it was run: as §1

[6] = test system: Saccharomyces cerevisiae BY4741 SeMeCo community; assay: z-score of subpopulation abundance vs DMSO median, subpopulation auxotrophic for H; higher = larger share of this subpopulation than in DMSO controls; conditions: 10 µM; 24 h; SM minimal medium; subpopulation (auxotrophy): H
How it was run: as §1

[7] = test system: Saccharomyces cerevisiae BY4741 SeMeCo community; assay: z-score of subpopulation abundance vs DMSO median, subpopulation auxotrophic for LU; higher = larger share of this subpopulation than in DMSO controls; conditions: 10 µM; 24 h; SM minimal medium; subpopulation (auxotrophy): LU
How it was run: as §1

[8] = test system: Saccharomyces cerevisiae BY4741 SeMeCo community; assay: z-score of subpopulation abundance vs DMSO median, subpopulation auxotrophic for LM; higher = larger share of this subpopulation than in DMSO controls; conditions: 10 µM; 24 h; SM minimal medium; subpopulation (auxotrophy): LM
How it was run: as §1

[9] = test system: Saccharomyces cerevisiae BY4741 SeMeCo community; assay: z-score of subpopulation abundance vs DMSO median, subpopulation auxotrophic for HM; higher = larger share of this subpopulation than in DMSO controls; conditions: 10 µM; 24 h; SM minimal medium; subpopulation (auxotrophy): HM
How it was run: as §1

[10] = test system: Saccharomyces cerevisiae BY4741 SeMeCo community; assay: z-score of subpopulation abundance vs DMSO median, subpopulation auxotrophic for UM; higher = larger share of this subpopulation than in DMSO controls; conditions: 10 µM; 24 h; SM minimal medium; subpopulation (auxotrophy): UM
How it was run: as §1

[11] = test system: Saccharomyces cerevisiae BY4741 SeMeCo community; assay: z-score of subpopulation abundance vs DMSO median, subpopulation auxotrophic for HL; higher = larger share of this subpopulation than in DMSO controls; conditions: 10 µM; 24 h; SM minimal medium; subpopulation (auxotrophy): HL
How it was run: as §1

[12] = test system: Saccharomyces cerevisiae BY4741 SeMeCo community; assay: z-score of subpopulation abundance vs DMSO median, subpopulation auxotrophic for HUM; higher = larger share of this subpopulation than in DMSO controls; conditions: 10 µM; 24 h; SM minimal medium; subpopulation (auxotrophy): HUM
How it was run: as §1

[13] = test system: Saccharomyces cerevisiae BY4741 SeMeCo community; assay: z-score of subpopulation abundance vs DMSO median, subpopulation auxotrophic for LUM; higher = larger share of this subpopulation than in DMSO controls; conditions: 10 µM; 24 h; SM minimal medium; subpopulation (auxotrophy): LUM
How it was run: as §1

[14] = test system: Saccharomyces cerevisiae BY4741 SeMeCo community; assay: z-score of subpopulation abundance vs DMSO median, subpopulation auxotrophic for HLUM; higher = larger share of this subpopulation than in DMSO controls; conditions: 10 µM; 24 h; SM minimal medium; subpopulation (auxotrophy): HLUM
How it was run: as §1

[15] = test system: Saccharomyces cerevisiae BY4741 SeMeCo community; assay: z-score of subpopulation abundance vs DMSO median, subpopulation auxotrophic for HU; higher = larger share of this subpopulation than in DMSO controls; conditions: 10 µM; 24 h; SM minimal medium; subpopulation (auxotrophy): HU
How it was run: as §1

[16] = test system: Saccharomyces cerevisiae BY4741 SeMeCo community; assay: z-score of subpopulation abundance vs DMSO median, subpopulation auxotrophic for HLM; higher = larger share of this subpopulation than in DMSO controls; conditions: 10 µM; 24 h; SM minimal medium; subpopulation (auxotrophy): HLM
How it was run: as §1

SMILES	mean cell size [1]	z-score of prototroph abundance [2]	z-score of subpopulation abundance [3]	z-score of subpopulation abundance [4]	z-score of subpopulation abundance [5]	z-score of subpopulation abundance [6]	z-score of subpopulation abundance [7]	z-score of subpopulation abundance [8]	z-score of subpopulation abundance [9]	z-score of subpopulation abundance [10]	z-score of subpopulation abundance [11]	z-score of subpopulation abundance [12]	z-score of subpopulation abundance [13]	z-score of subpopulation abundance [14]	z-score of subpopulation abundance [15]	z-score of subpopulation abundance [16]
CCOC(=O)c1c(CSc2ccccc2)n(C)c2cc(Br)c(O)c(CN(C)C)c12 [Arbidol HCl]	12.6 ± 0.16	-0.66	0.41	-0.99	1.69	0.13	-0.24	-0.98	0.29	0.68	-0.66	0.09	-0.37	0.15		
O=C1Cc2cc(CCN3CCN(c4nsc5ccccc45)CC3)c(Cl)cc2N1 [Ziprasidone HCl]	12.2 ± 0.18	-0.07	0	1.56	-0.99	0.97		1.54	0.58		1.22	0.81	0.56	0.44	-0.4	1.1
CCn1cc(C(=O)O)c(=O)c2cc(F)c(N3CCNC(C)C3)c(F)c21 (stereo not given) [Lomefloxacin HCl]	12.1 ± 0.14	-1.02	1.99		-0.45		0.53	1.35	1.66	0.51	1.2	0.66		0.54	0.12	
N/C(=N\N=C\c1ccc(Cl)cc1)N/N=C/c1ccc(Cl)cc1 [Robenidine Hydrochoride]		-8.77	9.06	-1.06	-2.96		-2.55	5.64		6.84	6.84			18.1		10.4
CO/N=C(\C(=O)N[C@@H]1C(=O)N2C(C(=O)O)=C(CSC(=O)c3ccco3)CS[C@H]12)c1csc(N)n1 [Ceftiofur HCl]		-0.76	-0.14	-0.69	1.47	-0.05	1	-0.53	0.46		-0.8	2.38		0.19	0.85	
CN(C)c1cc(NC(=O)CNC(C)(C)C)c(O)c2c1CC1CC3C(N(C)C)C(=O)C(C(N)=O)=C(O)C3(O)C(=O)C1=C2O (stereo not given) [Tigecycline]		0.44	-1.16	-1.67	0.22	0.59	-0.07	-0.64	-0.15	-0.23	-0.79		-0.85	-0.04	1.34	0.02
O=C(N[C@H](CO)[C@H](O)c1ccc([N+](=O)[O-])cc1)C(Cl)Cl [Chloramphenicol]	12.5 ± 0.17	-0.39	0.86	0.12	-0.21	-0.01	-0.22	0.1	-0.25	-0.39	0.18	0.42	0.23	0.45	0.66	
CC1(C)S[C@@H]2[C@H](NC(=O)[C@H](N)c3ccc(O)cc3)C(=O)N2[C@H]1C(=O)O [Amoxicillin]	12.6 ± 0.28		0.35	-0.63	0.14		0.41	-0.13	0.32	0.46		0.4	0.09	0.49	0.65	
O=C(CCCN1CC=C(n2c(=O)[nH]c3ccccc32)CC1)c1ccc(F)cc1 [Droperidol]	12.61 ± 0.072	-0.55	0.67	0.41	0.1	-0.5	1.58		0.2	0.62				0.59	-0.11	
CC(C)(C)CC(C)(C)c1ccc(OCCOCC[N+](C)(C)Cc2ccccc2)cc1 [Benzethonium Chloride]	11.7 ± 0.27	0.89	-2.12	-0.55	0.39	0.3	-0.86	-0.72	-1.27	-0.2			0.65		0.13	
O=C(Cn1cnnn1)N[C@@H]1C(=O)N2C(C(=O)O)=C(CSc3nncs3)CS[C@H]12 [Ceftezole sodium]	12.31 ± 0.087	-0.69	0.01	-0.77	1.07	-0.94	0.2	0.18	-0.19	0.35	0	-0.02	0.36	0.82	0.45	
CN(C)CCOc1ccc(/C(=C(/CCCl)c2ccccc2)c2ccccc2)cc1 [Toremifene Citrate]	12.1 ± 0.2	-1.18	-0.37	0.06	0.79	2.17		0.69	0.66	0.54	1.37	0.27	0.81	-0.23	2.51	
